DRD3 agonist – qHTS of D3 Dopamine Receptor Agonist: qHTS; D(3) dopamine receptor (Homo sapiens), P35462; D3R DiscoveRx beta-arrestin cells, luminescence, 90 min; max activation, %; 0.58% of 410,000 active; AID 652048, 2013; in the data active = max activation above about 30%
Target sequence (P35462 whole entry, looked up): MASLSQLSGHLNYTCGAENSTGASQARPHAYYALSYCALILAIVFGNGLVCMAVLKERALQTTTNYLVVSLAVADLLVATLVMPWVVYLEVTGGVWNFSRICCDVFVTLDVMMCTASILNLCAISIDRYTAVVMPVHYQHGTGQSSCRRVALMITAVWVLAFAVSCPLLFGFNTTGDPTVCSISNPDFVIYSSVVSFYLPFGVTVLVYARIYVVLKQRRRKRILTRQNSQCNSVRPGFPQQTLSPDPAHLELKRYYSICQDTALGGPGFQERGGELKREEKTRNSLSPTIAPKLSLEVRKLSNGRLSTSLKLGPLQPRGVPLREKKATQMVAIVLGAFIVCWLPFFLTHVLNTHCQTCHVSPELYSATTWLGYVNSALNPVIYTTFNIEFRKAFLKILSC
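Agonist mode: compounds and dopamine controls were applied to plated cells for 90 min at 37 degrees C after an overnight attachment at 1500 cells/well. Luminescent read-out followed 30 - 60 minutes at room temperature with DiscoveRx detection reagent.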
a7 integrin act – qHTS for Activators of Integrin-Mediated Alleviation for Muscular Dystrophy. Potency, µM (titrated, usually from 38.3 µM), actives largely listed as activators. alpha7betagal myoblasts, beta-gal FDG fluorescence, 48 h. 0.064% of 350,000 active; active = well fitted activation curve with a large enough effect; inconclusive = small, poorly fitted or top-dose-only effect; inactive = no such curve, though single readings can be large or run the other way; also: nearly all actives have a fitted effect of over 60% in size
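alpha7betagal+/- myoblasts (passage 13, 250/well) treated 48 h at 37C with compounds at 1:260 dilution of DMSO stock. Lysed, then beta-galactosidase activity read as FDG fluorescence (ex 480/em 540) after 30 min, with pre-read for autofluorescence.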
D3 antag – qHTS of D3 Dopamine Receptor Antagonist: qHTS; max response, negative = inhibition, %; D(3) dopamine receptor (Homo sapiens), P35462; 2.5% of 360,000 active; D3R cells, DiscoveRx beta-arrestin luminescence, antagonist mode; active compounds read low; in the data active = max response below about -50%; inconclusive = no clear call, values can overlap the other calls
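Cells plated overnight at 1500 cells/well, then exposed to library compounds with dopamine controls for 90 minutes at 37 degrees C. DiscoveRx reagent added for 30–60 minutes at room temperature; luminescence read, quantitative HTS format.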
A number is an active result. The list is not random: actives were taken first. Their share in the collection is about 2.9%.

How did Cc1nn2c(N3CCN(c4ccccn4)CC3)cc(C(C)C)nc2c1-c1ccccc1 do in these assays?
DRD3 agonist: inactive; a7 integrin act: inactive; D3 antag: -56

What do the screens show for `Cn1c(C(=O)NCCN2CCc3ccccc3C2)cc2c(=O)n(C)c3ccccc3c21`?
DRD3 agonist: inactive; a7 integrin act: inactive; D3 antag: -88

How did CCN(CC)c1ccc2cc(-c3nc(-c4ccc(Cl)cc4Cl)cs3)c(=O)oc2c1 do in these assays?
DRD3 agonist: inactive

Results for Cc1ccc(Cl)cc1N1CCN(C(=O)C2CCN(S(=O)(=O)c3c(C)noc3/C=C/c3ccccc3F)CC2)CC1 ?
DRD3 agonist: inactive

What do the screens show for `C=CCC(CC=C)(CNC(=O)C(=O)Nc1ccc(C(=O)OCC)cc1)c1ccccc1`?
DRD3 agonist: inactive

How did O=C(O)c1ccc(N/N=C/C=C/c2ccccc2)cc1 do in these assays?
DRD3 agonist: inactive; a7 integrin act: inactive; D3 antag: inactive

What do the screens show for `O=C(N/N=C/c1ccccn1)c1cc([N+](=O)[O-])cc([N+](=O)[O-])c1`?
DRD3 agonist: inactive; a7 integrin act: inactive; D3 antag: -78.2

How did COC(=O)c1ccccc1S(=O)(=O)N1CCC(C(=O)OCc2cccc(OC)c2OC)CC1 do in these assays?
DRD3 agonist: inactive; a7 integrin act: inactive; D3 antag: inactive

How did N=C1c2ccccc2CN1NC(=O)CC12CC3CC(CC(C3)C1)C2 do in these assays?
DRD3 agonist: inactive; a7 integrin act: inactive; D3 antag: inactive

How did COc1ccc(C(=O)Oc2ccc3ccc(=O)oc3c2)cc1 do in these assays?
DRD3 agonist: inactive; a7 integrin act: inactive; D3 antag: inactive

How did CC1CC2=C(NC(=S)NC2c2ccccc2F)/C(=C/c2ccccc2F)C1 (stereo unspecified) do in these assays?
DRD3 agonist: inactive; a7 integrin act: inactive; D3 antag: inactive

What do the screens show for `Cc1ccc(-n2ncc3c(N4CCN(Cc5ccccc5)CC4)ncnc32)cc1`?
DRD3 agonist: inactive

Results for COc1ccc(C(=O)NCc2ccc(OCCN(C)C)cc2)cc1OC ?
DRD3 agonist: inactive; D3 antag: -72

How did COc1ccccc1NC(=O)c1ccc(-n2cncn2)nc1 do in these assays?
DRD3 agonist: 31; a7 integrin act: inactive; D3 antag: inactive

How did CSc1ccc(CN2CCC(C)(Oc3ccc(C(C)=O)cc3)C2)cc1 (stereo unspecified) do in these assays?
DRD3 agonist: inactive; D3 antag: -69

Results for O=C(NC1CCCCC1)c1cc(F)cc2c1OCOC2 ?
DRD3 agonist: inactive; a7 integrin act: inactive; D3 antag: inactive

Results for COc1ccc(N(CC(=O)Nc2c(C)n(C)n(-c3ccccc3)c2=O)S(=O)(=O)c2ccc(C)cc2)cc1OC ?
DRD3 agonist: inactive; a7 integrin act: inactive; D3 antag: -110.9

How did O=C(NCc1cccc(Br)c1)C1CC2Cn3c(nc4ccccc43)C2N1Cc1ccccc1 (stereo unspecified) do in these assays?
DRD3 agonist: inactive; a7 integrin act: inactive; D3 antag: inactive

How did CN(c1ccccc1C(=O)Nc1ccc2ccccc2c1)S(C)(=O)=O do in these assays?
DRD3 agonist: inactive; a7 integrin act: inactive; D3 antag: inactive

What do the screens show for `Cc1ccc(NC(=O)c2cc(-c3cccs3)nc3ccccc23)c(C)c1`?
DRD3 agonist: inactive

Results for CN1CCCC(CC2Oc3ccccc3Sc3ccccc32)C1 (stereo unspecified) ?
DRD3 agonist: inactive; a7 integrin act: inactive; D3 antag: -84

Results for CC(=O)NS(=O)(=O)c1ccc(NC(=O)c2ccc3c(c2)NC(=O)CS3)cc1 ?
DRD3 agonist: inactive; a7 integrin act: inactive; D3 antag: inactive

Screens (PubChem BioAssay)
